Reference: the supplement of paper PMC12282887
± gives the standard deviation of the averaged measurements.

Key:
Test in all cases: promoter activity interaction Z-score (Lux/OD deviation from empty-vector control); higher = stronger promoter induction by the compound
[1] = tested on: E. coli BW25113 acrABp lux reporter
How it was run: (§1)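 E. coli BW25113, as wild type or one of three single-gene deletion strains, carried low-copy luxCDABE promoter reporters and grew in 40 µl LB Lennox in 384-well plates at 37°C, with OD600 and luminescence read every 30 min for 12 h. Each compound was run at four 1:2 dilutions in biological duplicates, integration spanned 0–8 h for wild type and 1–9 h for deletion strains, and wells under 10% of the median growth value were dropped. The score is the Z-transformed residual of growth-normalised luminescence fitted against a control.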

[2] = tested on: E. coli BW25113 marRABp lux reporter
How it was run: as §1

[3] = tested on: E. coli BW25113 micFp lux reporter
How it was run: as §1

[4] = tested on: E. coli BW25113 ompFp lux reporter
How it was run: as §1

[5] = tested on: E. coli BW25113 robp lux reporter
How it was run: as §1

[6] = tested on: E. coli BW25113 soxSp lux reporter
How it was run: as §1

[7] = tested on: E. coli BW25113 tolCp lux reporter
How it was run: as §1

[8] = 18.1 µg/ml, genetic background: wild type
[9] = 18.1 µg/ml, genetic background: ΔmarA
[10] = 18.1 µg/ml, genetic background: Δrob
[11] = 18.1 µg/ml, genetic background: ΔsoxS
[12] = 36.3 µg/ml, genetic background: wild type
[13] = 36.3 µg/ml, genetic background: ΔmarA
[14] = 36.3 µg/ml, genetic background: Δrob
[15] = 36.3 µg/ml, genetic background: ΔsoxS
[16] = 72.6 µg/ml, genetic background: wild type
[17] = 72.6 µg/ml, genetic background: ΔmarA
[18] = 72.6 µg/ml, genetic background: Δrob
[19] = 72.6 µg/ml, genetic background: ΔsoxS
[20] = 145.1 µg/ml, genetic background: wild type
[21] = 145.1 µg/ml, genetic background: ΔmarA
[22] = 145.1 µg/ml, genetic background: Δrob
[23] = 145.1 µg/ml, genetic background: ΔsoxS

SMILES: Oc1cc(O)c2c(c1)O[C@@H](c1ccc(O)c(O)c1)[C@H](O)C2 [Catechin]
- promoter activity interaction Z-score [1, 8]: 0.118 ± 0.17
- promoter activity interaction Z-score [1, 9]: -0.352 ± 0.15
- promoter activity interaction Z-score [1, 10]: 0.3299 ± 0.003
- promoter activity interaction Z-score [1, 11]: -0.306 ± 0.42
- promoter activity interaction Z-score [1, 12]: 0.149 ± 0.084
- promoter activity interaction Z-score [1, 13]: -1.14 ± 0.28
- promoter activity interaction Z-score [1, 14]: 0.394 ± 0.14
- promoter activity interaction Z-score [1, 15]: -0.191 ± 0.27
- promoter activity interaction Z-score [1, 16]: -0.243 ± 0.23
- promoter activity interaction Z-score [1, 17]: -0.35 ± 0.0073
- promoter activity interaction Z-score [1, 18]: 0.0378 ± 0.18
- promoter activity interaction Z-score [1, 19]: -0.0752 ± 0.23
- promoter activity interaction Z-score [1, 20]: -0.205 ± 0.27
- promoter activity interaction Z-score [1, 21]: -0.135 ± 0.26
- promoter activity interaction Z-score [1, 22]: 0.0277 ± 0.083
- promoter activity interaction Z-score [1, 23]: -0.364 ± 0.16
- promoter activity interaction Z-score [2, 8]: 0.176 ± 0.43
- promoter activity interaction Z-score [2, 9]: -0.0258 ± 0.23
- promoter activity interaction Z-score [2, 10]: 0.052 ± 0.11
- promoter activity interaction Z-score [2, 11]: -0.135 ± 0.017
- promoter activity interaction Z-score [2, 12]: -0.308 ± 0.32
- promoter activity interaction Z-score [2, 13]: -0.311 ± 0.035
- promoter activity interaction Z-score [2, 14]: -0.0876 ± 0.28
- promoter activity interaction Z-score [2, 15]: -0.0441 ± 0.25
- promoter activity interaction Z-score [2, 16]: 0.00953 ± 0.33
- promoter activity interaction Z-score [2, 17]: -0.104 ± 0.28
- promoter activity interaction Z-score [2, 18]: -0.105 ± 0.045
- promoter activity interaction Z-score [2, 19]: -0.241 ± 0.033
- promoter activity interaction Z-score [2, 20]: -0.286 ± 0.36
- promoter activity interaction Z-score [2, 21]: -0.359 ± 0.22
- promoter activity interaction Z-score [2, 22]: -0.128 ± 0.36
- promoter activity interaction Z-score [2, 23]: -0.183 ± 0.067
- promoter activity interaction Z-score [3, 8]: -0.45 ± 0.11
- promoter activity interaction Z-score [3, 9]: -0.0948 ± 0.022
- promoter activity interaction Z-score [3, 10]: -0.0243 ± 0.03
- promoter activity interaction Z-score [3, 11]: -0.43 ± 0.036
- promoter activity interaction Z-score [3, 12]: -0.372 ± 0.21
- promoter activity interaction Z-score [3, 13]: -0.115 ± 0.1
- promoter activity interaction Z-score [3, 14]: -0.0591 ± 0.057
- promoter activity interaction Z-score [3, 15]: -0.4729 ± 0.00069
- promoter activity interaction Z-score [3, 16]: -0.209 ± 0.095
- promoter activity interaction Z-score [3, 17]: -0.0545 ± 0.022
- promoter activity interaction Z-score [3, 18]: -0.0723 ± 0.19
- promoter activity interaction Z-score [3, 19]: -0.295 ± 0.12
- promoter activity interaction Z-score [3, 20]: -0.569 ± 0.15
- promoter activity interaction Z-score [3, 21]: -0.0791 ± 0.1
- promoter activity interaction Z-score [3, 22]: -0.0881 ± 0.0077
- promoter activity interaction Z-score [3, 23]: -0.263 ± 0.028
- promoter activity interaction Z-score [4, 8]: 0.365 ± 0.41
- promoter activity interaction Z-score [4, 9]: -0.591 ± 0.23
- promoter activity interaction Z-score [4, 10]: -0.0407 ± 0.17
- promoter activity interaction Z-score [4, 11]: -0.757 ± 0.35
- promoter activity interaction Z-score [4, 12]: 0.374 ± 0.65
- promoter activity interaction Z-score [4, 13]: -0.588 ± 0.15
- promoter activity interaction Z-score [4, 14]: 0.0282 ± 0.096
- promoter activity interaction Z-score [4, 15]: -0.571 ± 0.38
- promoter activity interaction Z-score [4, 16]: 0.326 ± 0.55
- promoter activity interaction Z-score [4, 17]: -0.202 ± 0.48
- promoter activity interaction Z-score [4, 18]: -0.391 ± 0.39
- promoter activity interaction Z-score [4, 19]: -0.391 ± 0.094
- promoter activity interaction Z-score [4, 20]: -0.0294 ± 0.93
- promoter activity interaction Z-score [4, 21]: -0.395 ± 0.18
- promoter activity interaction Z-score [4, 22]: 0.079 ± 0.47
- promoter activity interaction Z-score [4, 23]: -0.14 ± 0.27
- promoter activity interaction Z-score [5, 8]: 1.06 ± 0.79
- promoter activity interaction Z-score [5, 9]: -0.456 ± 0.041
- promoter activity interaction Z-score [5, 10]: 0.533 ± 0.081
- promoter activity interaction Z-score [5, 11]: 0.443 ± 0.12
- promoter activity interaction Z-score [5, 12]: 0.0214 ± 0.94
- promoter activity interaction Z-score [5, 13]: -0.758 ± 0.23
- promoter activity interaction Z-score [5, 14]: 0.0934 ± 0.32
- promoter activity interaction Z-score [5, 15]: 0.783 ± 1.1
- promoter activity interaction Z-score [5, 16]: 0.124 ± 0.48
- promoter activity interaction Z-score [5, 17]: -0.279 ± 0.31
- promoter activity interaction Z-score [5, 18]: -0.125 ± 0.14
- promoter activity interaction Z-score [5, 19]: -0.0104 ± 0.026
- promoter activity interaction Z-score [5, 20]: 0.00344 ± 0.46
- promoter activity interaction Z-score [5, 21]: 0.234 ± 0.22
- promoter activity interaction Z-score [5, 22]: -0.253 ± 0.025
- promoter activity interaction Z-score [5, 23]: 0.154 ± 0.41
- promoter activity interaction Z-score [6, 8]: -0.0785 ± 0.09
- promoter activity interaction Z-score [6, 9]: 0.187 ± 0.029
- promoter activity interaction Z-score [6, 10]: 0.051 ± 0.17
- promoter activity interaction Z-score [6, 11]: -0.175 ± 0.061
- promoter activity interaction Z-score [6, 12]: -0.0143 ± 0.021
- promoter activity interaction Z-score [6, 13]: 0.127 ± 0.097
- promoter activity interaction Z-score [6, 14]: 0.055 ± 0.095
- promoter activity interaction Z-score [6, 15]: -0.0693 ± 0.098
- promoter activity interaction Z-score [6, 16]: -0.0515 ± 0.13
- promoter activity interaction Z-score [6, 17]: 0.0702 ± 0.24
- promoter activity interaction Z-score [6, 18]: 0.012 ± 0.11
- promoter activity interaction Z-score [6, 19]: -0.155 ± 0.42
- promoter activity interaction Z-score [6, 20]: -0.342 ± 0.028
- promoter activity interaction Z-score [6, 21]: -0.0381 ± 0.14
- promoter activity interaction Z-score [6, 22]: -0.122 ± 0.12
- promoter activity interaction Z-score [6, 23]: -0.346 ± 0.37
- promoter activity interaction Z-score [7, 8]: 0.35 ± 1.1
- promoter activity interaction Z-score [7, 9]: 0.209 ± 0.5
- promoter activity interaction Z-score [7, 10]: 0.0748 ± 1.2
- promoter activity interaction Z-score [7, 11]: -0.253 ± 0.35
- promoter activity interaction Z-score [7, 12]: -0.149 ± 0.74
- promoter activity interaction Z-score [7, 13]: -0.0811 ± 0.12
- promoter activity interaction Z-score [7, 14]: 0.0597 ± 0.79
- promoter activity interaction Z-score [7, 15]: -0.531 ± 0.23
- promoter activity interaction Z-score [7, 16]: -0.323 ± 0.58
- promoter activity interaction Z-score [7, 17]: 0.371 ± 0.19
- promoter activity interaction Z-score [7, 18]: -0.107 ± 0.25
- promoter activity interaction Z-score [7, 19]: -0.249 ± 0.24
- promoter activity interaction Z-score [7, 20]: -0.897 ± 0.36
- promoter activity interaction Z-score [7, 21]: 0.397 ± 0.58
- promoter activity interaction Z-score [7, 22]: 0.104 ± 0.68
- promoter activity interaction Z-score [7, 23]: 0.637 ± 0.9
